# High-throughput results as filed in PubChem BioAssay.
# Sampled rows, rich in hits. Any-hit rate of the full collection: about 5.7%.
# DAX1 inh-1 = inhibitors of human orphan nuclear receptor DAX1 (NR0B1); HEK293 Gal4-DAX1 luciferase reporter, luminescence; inhibition, % at 6.75 µM; 340,000 tested, 0.99% active; AID 504766;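 active means inhibition above the mean over all tested compounds plus 3 SD, cut at about 4.2% in these data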;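 further: 0% = DAX1-transfected cells with DMSO and 100% = empty-vector control cells with DMSO; inhibition shows as a rise in luminescence from relieved DAX1 repression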
# Target sequence (P51843 207-470 limits assumed): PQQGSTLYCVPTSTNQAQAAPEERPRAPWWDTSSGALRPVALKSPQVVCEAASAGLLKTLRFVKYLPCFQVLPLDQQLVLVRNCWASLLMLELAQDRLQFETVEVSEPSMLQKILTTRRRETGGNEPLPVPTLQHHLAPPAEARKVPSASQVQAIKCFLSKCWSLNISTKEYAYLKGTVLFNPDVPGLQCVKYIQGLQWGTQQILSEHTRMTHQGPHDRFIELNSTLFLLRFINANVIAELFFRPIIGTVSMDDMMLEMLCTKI
# DAX1 inh-2 = inhibitors of DAX1 repression of SF-1 activated StAR promoter; HEK293T StAR-luciferase reporter, SF-1/DAX-1 repression relief; inhibition, % at 6.8 µM; 370,000 tested, 1.1% active;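 active means inhibition above the mean over all tested compounds plus 3 SD, cut at about 3.6% in these data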;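 further: 0% = DAX-1 cells with DMSO and 100% = cells lacking DAX-1 with DMSO; higher inhibition means more luminescence from relief of DAX-1 repression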
# hcDAF-12 act = H. contortus DAF-12 activation, primary screen. HEK293 hcDAF-12 lit1-tk-luc reporter, luminescence; 0% DMSO, 100% Δ7-dafachronic acid. activation, % at 6.8 µM. 370,000 tested, 1.4% active;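 active means activation above the mean of all tested compounds plus 3 SD, cut at about 5.5% in these data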;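 further: 100% = response to 3 µM Δ7-dafachronic acid high control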
# AHR act = activates the human aryl hydrocarbon receptor; P35869; AHR-responsive luciferase reporter cells, luminescence; activation, % at 5 µM; 320,000 tested, 2.5% active; in the data active means activation above about 47%;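 further: 0% = vehicle wells and 100% = reference agonist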
# ssDAF12 agonist = activates DAF-12 receptor from parasite S. stercoralis. HEK293 ssDAF-12/GRIP1 lit1-tk-luc reporter, luminescence; % of 3 µM dafachronic acid response. 370,000 tested, 1% active. activation, % at 6.8 µM;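 active means activation above the mean over all tested compounds plus 3 SD, cut at about 0.9% in these data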;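 further: 0% = DMSO-only wells and 100% = 3 µM delta7-dafachronic acid wells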
# hgDAF-12 ag = hgDAF-12 agonism, primary luciferase screen; AID 687014; activation, % at 6.8 µM; HEK293 GAL4-hgDAF12 UAS-luciferase reporter, agonist luminescence; normalized to butyrate control; 370,000 tested, 1.8% active;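 active means activation above a cutoff set at the mean of all screened compounds plus 3 SD, cut at about 10% in these data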;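 further: 0% = DMSO wells and 100% = sodium butyrate wells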
# AHR act cf = confirmation of human aryl hydrocarbon receptor activators; shares compounds with AHR act; human cells, AHR-responsive luciferase reporter, luminescence; activation, % at 9 µM; 2,300 tested, 87% active; AID 2845; in the data active means activation above about 49%;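 further: HepG2 hepatoma cells carrying a DRE-driven firefly luciferase reporter; 0% = vehicle wells and 100% = reference agonist wells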
# PXR counter = activates human PXR in AHR activator counter-screen. shares compounds with AHR act. cell-based PXR reporter, luciferase luminescence. activation, % at 11.6 µM. 2,300 tested, 88% active. AID 434939; in the data active means activation above about 11%;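 further: human hepatoma DPX-2 cells expressing full-length human PXR; 0% = DMSO and 100% = reference agonist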
# Target sequence (O75469 whole entry, looked up): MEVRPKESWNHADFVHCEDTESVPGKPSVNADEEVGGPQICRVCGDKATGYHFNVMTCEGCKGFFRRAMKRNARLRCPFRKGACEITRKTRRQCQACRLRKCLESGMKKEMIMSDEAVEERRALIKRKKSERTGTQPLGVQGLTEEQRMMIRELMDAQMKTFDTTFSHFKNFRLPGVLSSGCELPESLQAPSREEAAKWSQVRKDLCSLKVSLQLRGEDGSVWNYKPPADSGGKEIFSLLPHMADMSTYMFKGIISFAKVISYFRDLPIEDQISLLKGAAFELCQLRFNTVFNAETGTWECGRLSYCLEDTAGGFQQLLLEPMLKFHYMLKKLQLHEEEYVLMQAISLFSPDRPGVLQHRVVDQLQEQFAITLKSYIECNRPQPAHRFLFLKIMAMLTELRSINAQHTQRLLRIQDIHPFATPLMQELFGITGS
# DAX1 inh confirm = confirmation of human DAX1 (NR0B1) inhibitors; shares compounds with DAX1 inh-2; HEK293T StAR-promoter luciferase reporter, SF-1/DAX-1 repression; inhibition, % at 6.8 µM; 2,400 tested, 87% active; AID 652134;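 active means inhibition above the average of every tested compound plus 3 SD, cut at about 3.8% in these data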;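 further: 0% = DAX-1 cells with DMSO and 100% = no DAX-1 control cells with DMSO; active compounds raise luminescence by relieving repression of the StAR reporter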
# SF1 mutant ctr = counter-screen for DAX1 inhibitors: nonselective inhibitors with SF-1 AF2 mutant; 2,400 tested, 78% active; HEK293 StAR-luciferase, luminescence; AID 652136; shares compounds with DAX1 inh-2; inhibition, % at 6.8 µM;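 active means inhibition above the mean of all tested compounds plus 3 SD, cut at about 3% in these data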;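 further: 0% = DAX-1 transfected cells with DMSO and 100% = cells without DAX-1 with DMSO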
# * hit, by the source's call; · = not tested or not shown.
SMILES,DAX1 inh-1,DAX1 inh-2,hcDAF-12 act,AHR act,ssDAF12 agonist,hgDAF-12 ag,AHR act cf,PXR counter,others
COCc1ccc(CN2CCCC(CO)(Cc3ccccc3)C2)o1 (stereo unspecified),0.0,0.0,0.2,-0.1,-0.6,-3.6,·,·,
COc1ccc(Cl)cc1C(=O)NNC(=O)c1[nH]c(C)c(C(C)=O)c1C,1.6,-0.6,3.2,81.1*,-0.7,1.0,96.3*,49.8*,
CCN(CC)S(=O)(=O)c1cccc(C(=O)Nc2ccc3c(c2)OCO3)c1,-0.5,1.6,3.3,165.2*,-1.2,6.1,102.8*,134.0*,
CN(CCc1ccccc1)C(=O)c1cc(COc2ccc(F)cc2Cl)on1,0.8,-0.3,1.9,2.0,-0.9,2.4,·,·,
N#C/C(=C\c1ccccn1)c1nc2ccccc2s1,1.2,0.5,2.5,11.2,0.2,4.2,·,·,
CC(=O)N1N=C(c2cccs2)CC1c1cccs1 (stereo unspecified),-0.1,-0.1,-2.3,2.1,-0.6,-2.4,·,·,
COc1ccc([C@H]2C[C@H](n3cc(C4CC4)nn3)[C@@H](O)CN2C(=O)C2CCCCC2)cc1,0.8,0.8,-1.1,·,-0.4,-1.4,·,·,
CC(=O)Nc1ccc(OCCC[n+]2ccccc2)cc1,2.2,-0.5,1.1,-0.8,-1.1,1.6,·,·,
C/C(=N/NC(=O)c1cc(-c2ccccc2)nc2c(Cl)cccc12)c1cccnc1,1.3,-1.4,-1.1,·,-1.3,1.9,·,·,
CCOC(=O)COC(=O)c1ccc(O)cc1,-0.2,0.1,1.9,-1.7,-1.3,-0.3,·,·,
Cc1ccc(-n2nnc(-c3cccnc3)n2)cc1,0.7,2.2,1.9,-3.9,-0.2,8.9,·,·,
C/C(=N\O)c1ccc2[nH]ccc2c1,0.7,0.9,-1.0,7.6,-0.8,3.5,·,·,
O=C(NNC(=O)c1sccc1-n1cccc1)c1ccc(F)cc1,0.0,-0.6,0.4,112.4*,-1.8,-2.1,45.5,6.1,
O=C(Nc1ccccc1)Nc1nccs1,-0.2,0.0,0.9,3.7,-1.1,2.6,·,·,
Nc1c2c(nc3ccccc13)N(C1CCCCC1)CC2,1.1,0.0,-1.9,35.7,-1.4,-0.9,·,·,
COc1ccc(N(CCCN2C(=O)c3cccc4cccc(c34)C2=O)C(=O)c2cccc(OC)c2)cc1,-1.7,-1.2,-3.0,87.5*,-1.8,-1.2,99.1*,119.5*,
CSc1nc(N)c2c3c(sc2n1)COC(C(C)C)C3 (stereo unspecified),1.1,0.1,0.5,96.6*,-0.4,1.5,109.5*,18.3*,
C[C@H](CO)N1C[C@H](C)[C@@H](CN(C)S(=O)(=O)c2ccc(F)cc2)Oc2c(NC(=O)c3ccncc3)cccc2C1=O,1.4,0.2,-0.3,·,-0.9,1.2,·,·,
CC(OC(=O)c1cc(O)c2ccccc2c1O)C(=O)Nc1ccc(C(N)=O)cc1 (stereo unspecified),0.6,-1.7,3.5,102.8*,1.4*,0.6,78.4*,19.0*,
COc1ccc(/C=C2\SC(=O)N(CC(=O)NCCCn3ccnc3)C2=O)cc1,0.7,0.4,1.2,4.2,0.2,3.0,·,·,
Cc1ccc2[nH]c3c(NCCCN4CCCC4=O)ncnc3c2c1,-0.1,-0.3,-1.8,85.8*,-0.6,3.2,84.4*,161.5*,
C=CCNCC(O)COc1ccc(C(C)=O)cc1OC (stereo unspecified),2.9,-0.4,-1.0,0.5,-1.4,-1.4,·,·,
O=C1c2cccc3cccc(c23)C(=O)N1CCCSc1ncn[nH]1,0.7,0.1,-0.9,101.2*,-1.8,-2.2,87.8*,57.4*,
Cc1ccc(C(=O)Nc2ccc3c(c2)OCO3)cc1S(=O)(=O)N1CCCC1,-0.2,0.3,-0.9,82.0*,-1.0,3.1,70.1*,218.1*,
COc1cccc(NC(=O)Nc2ccc3c(c2)OCO3)c1,1.2,8.4*,2.9,109.5*,-0.1,9.6,64.6*,38.5*,DAX1 inh confirm=6.2*;SF1 mutant ctr=4.9*
SMILES,DAX1 inh-1,DAX1 inh-2,hcDAF-12 act,AHR act,ssDAF12 agonist,hgDAF-12 ag,AHR act cf,PXR counter,others
COc1cccc(NC(=O)CN(C)CC(=O)Nc2ccc3c(c2)OCO3)c1,-1.3,1.2,-1.6,3.5,-1.0,-1.5,·,·,
O=C(O)c1ccccc1SCCS(=O)(=O)c1ccc(Cl)cc1Cl,1.0,·,·,-0.1,·,·,·,·,
Cc1cc(NC(=O)CCC(=O)N(CC(=O)NC2CCCC2)c2ccc(F)c(Cl)c2)no1,-2.5,-0.2,-0.4,0.7,-0.9,1.7,·,·,
CC(C)(C)c1ccc(CC(=O)N2CCC2(C)C(=O)Nc2cccc3cccnc23)cc1 (stereo unspecified),·,-0.2,-0.8,·,-1.5,-0.7,·,·,
CN(CCO)c1c2c(nc3cc(-c4cccc(F)c4)nn13)CCCC2,1.4,6.4*,3.4,89.1*,0.6,9.2,91.9*,64.2*,DAX1 inh confirm=10.4*;SF1 mutant ctr=4.0*
CCn1c(=N)n(CC(=O)c2ccco2)c2ccccc21,1.6,-0.4,1.1,17.6,-1.2,-0.3,·,·,
CC1CCCN(S(=O)(=O)c2ccc3c(c2)OCCO3)C1 (stereo unspecified),0.5,0.5,-2.0,·,-1.8,1.0,·,·,
Cc1ccc(C(=O)Nc2cccc(C(F)(F)F)c2)cc1Nc1ncnc2nc[nH]c12,1.2,-2.9,-4.8,83.7*,-1.3,-6.7,39.1,30.0*,
C=CCNC(=S)N/N=C(\C)c1ccc(-n2ccnc2)cc1,1.7,-0.6,-2.0,88.8*,-1.3,0.5,105.6*,19.1*,
CCN(/N=C/c1ccc(Cl)cc1)c1cc(=O)n(C)c(=O)[nH]1,-0.8,-0.8,-3.0,120.6*,-1.1,-1.6,71.4*,·,
O=C(NC(c1ccc(Cl)cc1)c1ccccn1)C1CCN(CCOc2ccc(Cl)cc2Cl)CC1 (stereo unspecified),·,0.2,-2.4,·,-0.8,0.1,·,·,
CCn1c2ccccc2c2cc(Nc3cc(C)nc4ncnn34)ccc21,-0.7,3.6*,-1.1,131.9*,-1.9,-8.4,88.9*,89.9*,
Cc1cc(NCCCn2ccnc2)n2nc(-c3ccc(Cl)cc3)cc2n1,-0.3,0.0,3.2,134.5*,-1.1,3.1,110.1*,17.9*,
Cc1noc(C)c1S(=O)(=O)N1CCC(C(=O)O)CC1,-0.3,1.5,2.3,-0.7,-1.4,0.4,·,·,
CC(=O)Nc1ccc(NC(=O)CSc2ncc(C(=O)Nc3ccc(F)cc3)c(=O)n2C)cc1,0.8,1.0,1.6,98.0*,-0.4,4.3,126.6*,20.9*,
